In the supplement of paper PMC10338343:
± gives the standard deviation.

Test system: EfPiwi piRISC loaded with L1MC piRNA (26 nt)
Experiment: pre-steady-state target cleavage rate (min^-1); auxiliary factor: 500 nM Ephydatia muelleri Gtsf1; guide: L1MC piRNA 5'p-UAACUAAAUACUAUGCAAGCUGUAGG; MIWI and MILI are mouse PIWI proteins and EfPiwi is from a freshwater sponge; tags in brackets are library labels; higher = faster piRNA-guided slicing of the target
In short: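 Active affinity-purified piRISC (1 nM) loaded with one synthetic guide was mixed with a transcribed, DNA-blocked target RNA library (0.1 nM), with or without 500 nM GTSF1 partner protein, in HEPES–potassium acetate buffer at 33 °C for 0–8 or 0–960 min. Uncleaved targets were sequenced, normalised to depth and to weakly complementary targets, and pooled across three trials, with k3 capped at 0.0001 min^-1. The pre-steady-state cleavage rate was determined with a burst-and-steady-state fit.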

Compared with UCCUGGAAGUGCUUGCAUAGUAUUUAGUUA, UCCUCCAACAGCUUGCUUAGUAUUUAGUUA is higher in “pre-steady-state target cleavage rate” value: 0.00537 ± 0.0019 for the first, 0.0148 ± 0.0053 for the second.

UCCUGCUACAGCUUCCAUAGUAUUUACAAA and UCCUGCUAGUCCUUGCAUAGUAUUUAGAAA are within error of each other in “pre-steady-state target cleavage rate” value: 0.00279 ± 0.0021 for the first, 0.00294 ± 0.0025 for the second.

UCCUGGAUGUCGAACGUUAGUAUUUAGAUA and “UCCUGGAUGUCGAACCAUAGUAUUUAGUUC [g2:g15:cont:t1C]” cannot be ordered by “pre-steady-state target cleavage rate” value: < 0.0001 for the first, < 0.0001 for the second.

UCCUGGAUGAGCUUGCAUAGUAUGUUAGUUA and UCCUGCUACAGCUUGCAUAGUAUUUAUUUA are within error of each other in “pre-steady-state target cleavage rate” value: 0.00879 ± 0.0036 for the first, 0.0055 ± 0.0037 for the second.

Compared with UCCUGGAUGUCGAACCAGAGUAUUUAGUUA, UCCUGGAUGAGCUUGCAAAGUAUUUAGUUA is higher in “pre-steady-state target cleavage rate” value: < 0.0001 for the first, 0.0322 ± 0.0094 for the second.

First: UCCUGGAACAGCAUGCAUAGUAAUUAGUUA
Second: UCCUGCUUCAGGUUGCAUAGUAUUUAGUUA
The “pre-steady-state target cleavage rate” value of the first is lower: 0.0139 ± 0.0048 for the first, 0.0664 ± 0.015 for the second.

First: UCCUGGAUGUCGAACGUUACAAUUUAGUUA
Second: UCCUGGAUGAGCUUCCAUAGUAUUUAGAAA
The “pre-steady-state target cleavage rate” value of the first is lower: < 0.0001 for the first, 0.00248 ± 0.0019 for the second.

Going from UCCUGGAUGUCGAACGUCAGUAUUUAGUUA to UCCUCCUACAGCUUGCAUAGUAUUAAGAAA, the “pre-steady-state target cleavage rate” value rises from < 0.0001 to 0.0051 ± 0.0031.

UCCUGCUACAGCUUGCAUAGUAUAUAGAUA and UCCUGGUACAGCUUGCAGAGUAUUUAGUUA are within error of each other in “pre-steady-state target cleavage rate” value: 0.00352 ± 0.0017 for the first, 0.00371 ± 0.0027 for the second.

First: UCCUGGUACAGGUUGCAUAGUAUUAAGUUA
Second: UCCUGGAUGUCGUUCCAUAGUAAUUAGUUA
The “pre-steady-state target cleavage rate” value of the first is higher: 0.00485 ± 0.0027 for the first, < 0.0001 for the second.

Going from UCCUGGAUGAGCUUGCAUAGUAAUUACAAA to UCCUGGAUGUCGAACCAUAGUAAUUAGUUA, the “pre-steady-state target cleavage rate” value falls from 0.00446 ± 0.0034 to < 0.0001.

UCCUGGAUGUCGAUGCAUAGUAUUUAGUAA and UCCUGCUACAGCUUGCAUAGUAUUAUGUAA are within error of each other in “pre-steady-state target cleavage rate” value: 0.00329 ± 0.0032 for the first, 0.00194 ± 0.0019 for the second.
